Source: PubChem BioAssay (EPA / NIEHS)
Records with an inconclusive call do not appear. Activity calls are given as the source filed them. Rule for the calls: active = hit-call score of the fitted dose curve at least 0.9, where 1 is the maximum; inconclusive = response in the unintended direction; inactive = score below 0.9.

read-out: xenobiotic metabolism (CYP2C9), CYP2C9 (gene 1559); assay: CLD_CYP2C9_6hr: CellzDirect (CLD) Gene Expression Assay for xenobiotic metabolism (CYP2C9) at 6 hours (AID 2283664)
Method: CLD_6hr is a cell-based, multiplexed-readout assay that uses hepatocyte, a human liver primary cell, with measurements taken at 6 hours after chemical dosing in a 96-well plate.CLD_CYP2C9_6hr is one of 16 assay component(s) measured or calculated from the CLD_6hr assay. It is designed to make measurements of mRNA induction, a form of inducible reporter, as detected with chemiluminescence signals by Quantitative Nuclease Protection Assay (qNPA) technology.Data from the assay component CLD_CYP2C9_6hr was analyzed at the endpoint, CLD_CYP2C9_6hr, in the positive analysis fitting direction relative to DMSO as the negative control and baseline of activity. Using a type of inducible reporter, gain-of-signal activity can be used to understand changes in the reporter gene as they relate to the gene CYP2C9. Furthermore, this assay endpoint can be referred to as a primary readout. To generalize the intended target to other relatable targets, this assay endpoint is annotated to the cyp intended target family, where subfamily is xenobiotic metabolism.
Human hepatocyte cultures were treated daily for two consecutive days with fresh dosing solutions containing appropriate concentrations of the 320 ToxCast chemicals (chemical identities were blinded to CellzDirect and other ToxCast collaborators), vehicle control (0.2% DMSO), and positive control inducers as summarized in Table 1. Due to the large number of treatment groups and chemicals examined, the ToxCast chemicals were divided into two groups (spanning two independent cultures of hepatocytes from separate donor preparations (Hu778: ToxCast plates 1 and 2; Hu776: ToxCast plates 3 and 4). Each preparation of human hepatocyte cultures was treated with respective vehicle control, medium only control, set of six positive controls/reference chemicals for the five hepatic receptor pathways, and a subset of eight of the ToxCast chemicals (indoxacarb, pyrithiobac-sodium, norflurazon, cyhalofop-butyl, methomyl, thiram, acetochlor, and propiconazole). These replicate data, coupled with internal replicates designed within the blinded ToxCast chemical library, provided additional data to evaluate interindividual differences between hepatocyte preparations and their potential impact on chemical profiles.Cell morphology and integrity were evaluated using phase-contrast microscopy as an indicator of hepatocyte cell health (Tyson & Green, 1987). Cultures for each treatment group (i.e., media, vehicle [0.2% DMSO], positive control inducers [multiple concentrations], and the ToxCast chemicals [multiple concentrations]) were observed and cell morphology was assessed relative to vehicle control cultures at each harvest time point (0, 6, 24, or 48 h). […] Images were evaluated at the conclusion of the study to assess changes in cell integrity and account for the effects of chemical exposure on uncharacteristic changes in concentration-dependent gene expression profiles. The results from these determinations of apparent cytotoxicity were annotated (yes/no) alongside the corresponding qNPA data for reference.At the conclusion of each treatment period, hepatocyte cultures (96-well) were washed with 1 volume of HBSS, lysed by addition of 25 ul ArrayPlate lysis buffer (HTG, Tucson, AZ), and 70 ul/well of Denaturation Oil, denatured by incubation at 95C for 10 min, and frozen at approximately -70C until analysis by nuclease protection assay (qNPA) (Roberts et al., 2007). For qNPA analysis, cell lysates were thawed at 50C for approximately 30 min, qNPA probes were added, and samples were incubated at 95C for 10 min to begin the detection process by denaturing the target RNA, dissociating the duplexes and secondary structure hybridization. At the conclusion of the hybridization period, S1 nuclease reagent was added to each sample to digest all nonprotected nucleotides at 50C for 60-90 min. […]

SMILES | outcome
COc1cnc(OC)n2nc(NS(=O)(=O)c3c(OCC(F)F)cccc3C(F)(F)F)nc12 | inactive
COc1nc(NC(C)C)nc(NC(C)C)n1 | inactive
COC(=O)C=C(C)OP(=O)(OC)OC | inactive
COC(=O)c1ccccc1C(=O)OC | inactive
O=C(O)COc1nc(Cl)c(Cl)cc1Cl | inactive
CCNc1nc(Cl)nc(NCC)n1 | inactive
CCCCOC(=O)c1ccccc1C(=O)OCCCC | inactive
COC(=O)N(OC)c1ccccc1COc1ccn(-c2ccc(Cl)cc2)n1 | inactive
Oc1ccccc1-c1ccccc1 | inactive
CNC(=O)ON=CC(C)(C)SC | inactive
CNC(=S)S | inactive
C#CCOS(=O)OC1CCCCC1Oc1ccc(C(C)(C)C)cc1 (centres undefined) | inactive
COc1nc(C)nc(NC(=O)NS(=O)(=O)c2ccccc2Cl)n1 | inactive
CCCCC(CC)COC(=O)c1ccccc1C(=O)OCC(CC)CCCC (centres undefined) | inactive
OC(c1ccc(Cl)cc1)(c1cncnc1)c1ccccc1Cl (centres undefined) | inactive
CCOC(=O)C(Cl)Cc1cc(-n2nc(C)n(C(F)F)c2=O)c(F)cc1Cl (centres undefined) | inactive
CC(C)C1(C)N=C(c2nc3ccccc3cc2C(=O)O)NC1=O (centres undefined) | inactive
C=CCC1=C(C)C(OC(=O)C2C(C=C(C)C)C2(C)C)CC1=O (centres undefined) | inactive
Fc1ccc(Oc2ccnc3cc(Cl)cc(Cl)c23)cc1 | inactive
O=C(O)c1nc(Cl)ccc1Cl | inactive
CCCN(CCC)c1c([N+](=O)[O-])cc(S(N)(=O)=O)cc1[N+](=O)[O-] | inactive
COc1nc(C)nc(NC(=O)NS(=O)(=O)c2ccccc2CCC(F)(F)F)n1 | inactive
Cc1cc(Cl)ccc1OCC(=O)O | inactive
COP(=S)(OC)Oc1nc(Cl)c(Cl)cc1Cl | inactive
